PubChem BioAssay (NCATS)
Records with an inconclusive call do not appear. Active and inactive are the calls of the source. The call rests on the fitted dose curve; in most records, active means well fitted inhibition curve with a large enough effect; inconclusive means small, poorly fitted or top-dose-only effect; inactive means flat fitted curve, though single readings scatter.

Experiments:
Assay in all cases: qHTS profiling for inhibitors of Plasmodium falciparum proliferation (AID 504749); further: nearly all actives have a fitted effect of over 60% in size
Settings in all cases: P. falciparum in erythrocytes, SYBR Green DNA, 72 h; series mostly up to 12.8 µM
AS120 = system: AS120
Summary of the method: (§1)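 Infected RBCs, 0.3% parasitemia/2.5% Hct final; cpd 72 h, 37 C, 5% CO2; lysis buffer with saponin/triton/SYBR Green I, o/n RT dark; FI 485/535; norm. to artemisinin (0.29 uM) and DMSO.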

CP185 = system: CP185
Summary of the method: as §1

CP194 = system: CP194
Summary of the method: as §1

CP238 = system: CP238
Summary of the method: as §1

CP256 = system: CP256
Summary of the method: as §1

CP269 = system: CP269
Summary of the method: as §1

CP286 = system: CP286
Summary of the method: as §1

CP291 = system: CP291
Summary of the method: as §1

CP297 = system: CP297
Summary of the method: as §1

CP325 = system: CP325
Summary of the method: as §1

DIV30 = system: DIV30
Summary of the method: as §1

ECU = system: ECU
Summary of the method: as §1

FAB9 = system: FAB9
Summary of the method: as §1

N140 = system: N140
Summary of the method: as §1

PC15 = system: PC15
Summary of the method: as §1

PC26 = system: PC26
Summary of the method: as §1

SC27B = system: SC27B
Summary of the method: as §1

TAB109 = system: TAB109
Summary of the method: as §1

TAB165 = system: TAB165
Summary of the method: as §1

CP266 = system: CP266
Summary of the method: as §1

Measured: Potency

CN(C)CCc1c[nH]c2ccc(CC3COC(=O)N3)cc12 (configuration not stated)
inactive: AS120 | CP185 | CP194 | CP238 | CP256 | CP269 | CP286 | CP291 | CP297 | CP325 | DIV30 | ECU | FAB9 | N140 | PC15 | PC26 | SC27B | TAB109 | TAB165

CC(=O)N[C@@H]1C(O)OC(CO)C(O)C1O (some centres not stated)
inactive: AS120 | CP185 | CP194 | CP238 | CP256 | CP266 | CP269 | CP286 | CP291 | CP297 | CP325 | DIV30 | ECU | FAB9 | N140 | PC15 | PC26 | SC27B | TAB109 | TAB165

C[C@]12CCC(=O)C=C1CCC1C2C(=O)C[C@]2(C)C1CC[C@]2(O)C(=O)CO (some centres not stated)
inactive: AS120 | CP185 | CP194 | CP238 | CP256 | CP266 | CP269 | CP286 | CP291 | CP297 | CP325 | DIV30 | ECU | FAB9 | N140 | PC15 | PC26 | SC27B | TAB109 | TAB165

CN1CC(=O)N=C1N
inactive: AS120 | CP185 | CP194 | CP238 | CP256 | CP266 | CP269 | CP286 | CP291 | CP297 | CP325 | DIV30 | ECU | FAB9 | N140 | PC15 | PC26 | SC27B | TAB109 | TAB165

O=C1OC(CO)C(O)C(O)C1O (configuration not stated)
inactive: AS120 | CP185 | CP194 | CP238 | CP256 | CP266 | CP269 | CP286 | CP291 | CP297 | CP325 | DIV30 | ECU | FAB9 | N140 | PC15 | PC26 | SC27B | TAB109 | TAB165

CCC(CCC(C)C1CCC2C3CC=C4CC(O)CC[C@@]4(C)C3CC[C@@]12C)C(C)C (some centres not stated)
inactive: AS120 | CP185 | CP194 | CP238 | CP256 | CP266 | CP269 | CP286 | CP291 | CP297 | CP325 | DIV30 | ECU | FAB9 | N140 | PC15 | PC26 | SC27B | TAB109 | TAB165

CCC(C)C(=O)OC1CCC=C2C=CC(C)C(CCC3CC(O)CC(=O)O3)[C@@H]21 (some centres not stated)
inactive: AS120 | CP185 | CP194 | CP238 | CP256 | CP266 | CP269 | CP286 | CP291 | CP297 | CP325 | DIV30 | ECU | FAB9 | N140 | PC15 | PC26 | SC27B | TAB109 | TAB165

CN(C)CCCOC1C(C(O)CO)OC2OC(C)(C)O[C@@H]21 (some centres not stated)
inactive: AS120 | CP185 | CP194 | CP238 | CP256 | CP266 | CP269 | CP286 | CP291 | CP297 | CP325 | DIV30 | ECU | FAB9 | N140 | PC15 | PC26 | SC27B | TAB109 | TAB165

COc1ccc(-c2cc(=O)c3c(O)cc(O[C@H]4OC(COC5OC(C)C(O)C(O)[C@H]5O)C(O)C(O)C4O)cc3o2)cc1O (some centres not stated)
inactive: AS120 | CP185 | CP194 | CP238 | CP256 | CP266 | CP269 | CP286 | CP297 | CP325 | DIV30 | ECU | FAB9 | N140 | PC15 | PC26 | SC27B | TAB109 | TAB165

C=Cc1c(C)/c2[n-]/c1=C\c1[n-]c(c(CC)c1C)/C=c1\[n-]c3c(c1C)C(=O)C(C(=O)[O-])C=3c1[n-]c(c(C)c1CCC(=O)[O-])\C=2.[Cu].[Na+].[Na+] (configuration not stated)
inactive: CP185 | CP256 | CP266 | CP269 | CP286 | CP291 | CP325 | DIV30 | FAB9
